Most compounds without a hit are left out; they make up all but 2.2% or so of the library.
VLA-4 inh = inhibition in a human VLA-4 binding assay. 0.2% of 330,000 active. P13612. VLA-4 expressing cells, ligand binding flow cytometry. AID 2557. inhibition, % (about 7 µM as worked out from the volumes in the protocol); in the data active = inhibition above about 50%
MEKK2wt PB1 HTS = raises or lowers MEK5 binding to wildtype human MEKK2 PB1 domain | Q9Y2U5 | bead flow cytometry, Alexa488-MEK5 binding to MEKK2 WT; actives lie on both sides | binding response (% of control), % at 10 µM | 1.1% of 290,000 active | AID 1531; in the data active = binding response below about 67% or above about 130%
MEKK2 mut-MEK5 = signal of MEK5 binding to mutant human MEKK2 PB1 domain; 0.35% of 290,000 active; percent response, % at 10 µM; bead flow cytometry, Alexa488-MEK5 binding to MEKK2 mutant; AID 1530; in the data active = percent response above about 24%, passing the limit was not always enough
MEKK3 PB1 HTS = MEKK3-MEK5 PB1 interaction, increase or decrease. bead-based flow cytometry, Alexa488-MEK5 binding to MEKK3; actives lie on both sides; 0 = blocked by unlabeled MEK5, 100 = vehicle. binding response (% of control), % at 10 µM. 1.4% of 290,000 active. AID 1529;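 active = binding response more than 3 SD above or below the average of its plate-row segment, actives on both sides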;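 note: Alexa488 bead fluorescence after subtracting the streptavidin-only scavenger bead signal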
MEKK2wt confirm = raises or lowers MEK5 binding to wildtype human MEKK2, retest; shares compounds with MEKK3 PB1 HTS; bead flow cytometry, Alexa488-MEK5 binding to MEKK2 WT; actives lie on both sides; binding response (% of control), % at 10 µM; 2.4% of 5,900 active; in the data active = binding response below about 16% or above about 210%; inactive = in between
MEKK2mut-MEK5 = signal of MEK5 binding to mutant human MEKK2, retest. shares compounds with MEKK3 PB1 HTS. bead flow cytometry, Alexa488-MEK5 binding to MEKK2 mutant. percent response, % at 10 µM. 2% of 5,900 active. AID 1893; in the data active = percent response mostly above about 71%, no sharp cut-off; inactive = mostly below about 38%;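 note: higher means compound restores mutant binding toward wildtype level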
MEKK3-MEK5 inh = confirmation of inhibitors of MEK5 binding to human MEKK3 | shares compounds with MEKK3 PB1 HTS | AID 1894 | 1.8% of 5,900 active | binding response (% of control), % at 10 µM | bead flow cytometry, Alexa488-MEK5 binding to MEKK3; hits give low values;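 active = binding response below 72% of control, or above a set upper limit, though filed actives all read lower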;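 note: lower values mean stronger disruption of MEK5 binding to MEKK3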
Hits are given with their value; [ ] = remark or other dose.

Screening O=C(NCC(=O)N(c1ccc(F)cc1)C(C(=O)NC1CCCC1)c1cccnc1)c1ccco1 (centres undefined) returned VLA-4 inh inactive, MEKK2wt PB1 HTS inactive, MEKK2 mut-MEK5 inactive and MEKK3 PB1 HTS inactive.
O=C(CN(C(=O)c1csnn1)c1cccc(C(F)(F)F)c1)NCc1ccc(F)cc1 was read as VLA-4 inh inactive, MEKK2wt PB1 HTS inactive, MEKK2 mut-MEK5 inactive and MEKK3 PB1 HTS inactive.
COc1ccc(C(=O)Nc2ccccc2C(=O)NC(Cc2ccc(O)cc2)C(=O)NNC(=O)c2ccccc2)cc1 (centres undefined) was read as VLA-4 inh inactive, MEKK2wt PB1 HTS inactive, MEKK2 mut-MEK5 inactive and MEKK3 PB1 HTS inactive.
Screening COC(=O)c1ccc(CNC(=O)COC(=O)/C=C/c2cc(OC)c(OC)c(OC)c2)cc1 returned VLA-4 inh inactive.
Screening Cc1cc(NN)nc(NS(=O)(=O)c2ccccc2Cl)n1 returned VLA-4 inh inactive, MEKK2wt PB1 HTS inactive, MEKK2 mut-MEK5 inactive and MEKK3 PB1 HTS inactive.
Nc1ncc(Br)cc1S(=O)(=O)NCCc1ccccc1 was read as VLA-4 inh inactive, MEKK2wt PB1 HTS inactive, MEKK2 mut-MEK5 inactive and MEKK3 PB1 HTS inactive.
Cc1ccc(S(C)(=O)=O)cc1C(=O)NC(C)C1CC2CCC1C2 (centres undefined) was read as VLA-4 inh inactive, MEKK2wt PB1 HTS inactive, MEKK2 mut-MEK5 inactive and MEKK3 PB1 HTS inactive.
CCc1ccc(NC(=O)CO/N=C(\C)c2cc3ccccc3o2)cc1 was read as VLA-4 inh inactive, MEKK2wt PB1 HTS inactive, MEKK2 mut-MEK5 inactive, MEKK3 PB1 HTS 136, MEKK2wt confirm inactive, MEKK2mut-MEK5 inactive and MEKK3-MEK5 inh inactive.
`O=C(C1CCCCN1S(=O)(=O)c1ccccc1[N+](=O)[O-])N1CCCCC1` (centres undefined) gave VLA-4 inh inactive, MEKK2wt PB1 HTS inactive, MEKK2 mut-MEK5 inactive, MEKK3 PB1 HTS 74.0[inhibitor], MEKK2wt confirm inactive, MEKK2mut-MEK5 inactive and MEKK3-MEK5 inh inactive.
For CCCC[C@@H](CNC)NC[C@H](NCCCCC1CCCCC1)C(C)C the results were VLA-4 inh inactive, MEKK2wt PB1 HTS inactive, MEKK2 mut-MEK5 30, MEKK3 PB1 HTS inactive, MEKK2wt confirm inactive, MEKK2mut-MEK5 inactive and MEKK3-MEK5 inh inactive.
For CCOC(=O)Cc1csc(NC(=O)c2ccc(N3CCOCC3)cc2[N+](=O)[O-])n1 the results were VLA-4 inh inactive.
Screening CCOC(=O)c1cc(CC)sc1NC(=O)c1cc(OC)c(OC)c(OC)c1 returned VLA-4 inh inactive, MEKK2wt PB1 HTS 141, MEKK2 mut-MEK5 inactive, MEKK3 PB1 HTS inactive, MEKK2wt confirm inactive, MEKK2mut-MEK5 inactive and MEKK3-MEK5 inh inactive.
`COc1cccc2cc(C(N)=O)/c(=N/NC(=O)COc3ccc(Cl)cc3)oc12` gave VLA-4 inh inactive, MEKK2wt PB1 HTS inactive, MEKK2 mut-MEK5 inactive, MEKK3 PB1 HTS 143, MEKK2wt confirm inactive, MEKK2mut-MEK5 inactive and MEKK3-MEK5 inh inactive.
`Cc1cccc(CCN2CCN=C2Nc2ccccc2)c1` gave VLA-4 inh inactive.
Screening CCOc1ccc(C(=O)NCC(=O)N2CC=C(c3ccccc3)CC2)cc1OCC returned VLA-4 inh inactive.
For COc1ccc(CC(=O)OCC(=O)c2ccc(F)cc2)cc1 the results were VLA-4 inh inactive.
CCOC(=O)/C(=C/C1=CC(=C/N(C)C)/C(=O)O1)C(C)=O was read as VLA-4 inh inactive, MEKK2wt PB1 HTS inactive, MEKK2 mut-MEK5 inactive and MEKK3 PB1 HTS inactive.
CSc1cccc(NC(=O)C2CCN(C(=O)c3ccccc3C)CC2)c1 was read as VLA-4 inh inactive, MEKK2wt PB1 HTS inactive, MEKK2 mut-MEK5 inactive, MEKK3 PB1 HTS 151, MEKK2wt confirm inactive, MEKK2mut-MEK5 inactive and MEKK3-MEK5 inh inactive.
S=C(NCCc1ccccc1)Nc1c(Cl)cccc1Cl was read as VLA-4 inh inactive, MEKK2wt PB1 HTS inactive, MEKK2 mut-MEK5 inactive and MEKK3 PB1 HTS inactive.
Cc1ccc(NS(=O)(=O)N(C)C)cc1 was read as VLA-4 inh inactive, MEKK2wt PB1 HTS inactive, MEKK2 mut-MEK5 inactive, MEKK3 PB1 HTS 71[inhibitor], MEKK2wt confirm inactive, MEKK2mut-MEK5 inactive and MEKK3-MEK5 inh inactive.
`CCC1CCc2sc(C(=O)N(C)CC(=O)Nc3ccc(N4CCOCC4)cc3)cc2C1` (centres undefined) gave VLA-4 inh inactive.
For CCOc1ccc(NC(=O)c2ccc3c(SCC(=O)O)c4c(nc3c2)CCCC4)cc1 the results were VLA-4 inh inactive, MEKK2wt PB1 HTS inactive, MEKK2 mut-MEK5 inactive, MEKK3 PB1 HTS 137, MEKK2wt confirm inactive, MEKK2mut-MEK5 inactive and MEKK3-MEK5 inh inactive.
CC/C(=C\c1oc2cc3ccccc3cc2[n+]1CC)Nc1ccccc1 was read as VLA-4 inh inactive, MEKK2wt PB1 HTS 389.0, MEKK2 mut-MEK5 464.0, MEKK3 PB1 HTS 135.0, MEKK2wt confirm inactive, MEKK2mut-MEK5 -88.0[inhibitor] and MEKK3-MEK5 inh inactive.
CC(=O)Nc1ccc(NC(=O)COC(=O)COc2ccc3ccccc3c2)cc1 was read as VLA-4 inh inactive.
For CC(=O)c1c(C)[nH]c(C(=O)CSc2nnc(-c3ccco3)o2)c1C the results were VLA-4 inh inactive, MEKK2wt PB1 HTS inactive, MEKK2 mut-MEK5 inactive, MEKK3 PB1 HTS 152, MEKK2wt confirm inactive, MEKK2mut-MEK5 inactive and MEKK3-MEK5 inh inactive.
`CCOC(=O)c1ccc(NC(=O)CCc2nc(-c3ccccc3)no2)cc1` gave VLA-4 inh inactive, MEKK2wt PB1 HTS inactive, MEKK2 mut-MEK5 inactive, MEKK3 PB1 HTS 130, MEKK2wt confirm inactive, MEKK2mut-MEK5 inactive and MEKK3-MEK5 inh inactive.
Screening CC1(C)CC(=O)C(C(O)c2cccc([N+](=O)[O-])c2)C(C)(C)N1 (centres undefined) returned VLA-4 inh inactive, MEKK2wt PB1 HTS inactive, MEKK2 mut-MEK5 25, MEKK3 PB1 HTS inactive, MEKK2wt confirm inactive, MEKK2mut-MEK5 inactive and MEKK3-MEK5 inh inactive.
For CSc1ncccc1C(=O)Nc1ccc2c(c1)OCCO2 the results were VLA-4 inh inactive.

Bioassay records as filed in PubChem BioAssay.
